Bioassay records as filed in PubChem BioAssay.
Rows were chosen to be rich in hits. Some 4.8% of all compounds tested hit in one or more screens of this group.
DAX1 inh-1 = NR0B1 (DAX1) inhibition | P51843 | HEK293 Gal4-DAX1 luciferase reporter, luminescence | inhibition, % at 6.75 µM | 340,000 compounds, 0.99% hits | AID 504766;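 active means inhibition above the mean over all tested compounds plus 3 SD, cut at about 4.2% in these data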;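 further: inhibition shows as a rise in luminescence from relieved DAX1 repression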
Target sequence (P51843 207-470 limits assumed): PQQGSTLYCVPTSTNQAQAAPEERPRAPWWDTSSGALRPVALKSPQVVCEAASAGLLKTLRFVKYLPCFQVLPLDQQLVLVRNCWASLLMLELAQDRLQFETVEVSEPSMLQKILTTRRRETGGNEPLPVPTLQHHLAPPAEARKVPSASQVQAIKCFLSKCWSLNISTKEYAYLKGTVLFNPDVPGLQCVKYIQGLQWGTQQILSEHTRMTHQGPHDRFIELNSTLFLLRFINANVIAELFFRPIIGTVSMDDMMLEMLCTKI
hgDAF-12 ag = agonists of H. glycines DAF-12 nuclear receptor. AID 687014. 370,000 compounds, 1.8% hits. activation, % at 6.8 µM. HEK293 GAL4-hgDAF12 UAS-luciferase reporter, agonist luminescence; normalized to butyrate control;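 active means activation above a cutoff set at the mean of all screened compounds plus 3 SD, cut at about 10% in these data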
SMARCA2 act = SMARCA2 function activation, primary screen. activation, % at 9.1 µM. AID 652017. MG213 cells, MMTV-luciferase reporter, dexamethasone, overnight. 370,000 compounds, 1% hits; in the data active means activation above about 7.8%
hcDAF-12 act = H. contortus DAF-12 activation, primary screen | HEK293 hcDAF-12 lit1-tk-luc reporter, luminescence; 0% DMSO, 100% Δ7-dafachronic acid | activation, % at 6.8 µM | 370,000 compounds, 1.4% hits;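 active means activation above the mean of all tested compounds plus 3 SD, cut at about 5.5% in these data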
DAX1 inh-2 = inhibitors of DAX1 repression of SF-1 activated StAR promoter; HEK293T StAR-luciferase reporter, SF-1/DAX-1 repression relief; 370,000 compounds, 1.1% hits; AID 652010; inhibition, % at 6.8 µM;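 active means inhibition above the mean over all tested compounds plus 3 SD, cut at about 3.6% in these data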;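 further: higher inhibition means more luminescence from relief of DAX-1 repression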
ssDAF-12 act = S. stercoralis DAF-12 activation, primary screen; HEK293 ssDAF-12/GRIP1 lit1-tk-luc reporter, luminescence; % of 3 µM dafachronic acid response; activation, % at 6.8 µM; 370,000 compounds, 1% hits; AID 652126;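 active means activation above the mean over all tested compounds plus 3 SD, cut at about 0.9% in these data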
Each line names hits and unclear results; the compound was inactive in the other large screens.

CCCc1nc2nc(C)c(NS(=O)(=O)c3ccc(CC(C)C)cc3)c(=O)n2[nH]1	DAX1 inh-1 4.3
Cc1nn(-c2nc(-c3ccco3)cc(C(F)(F)F)n2)c(C)c1Br	DAX1 inh-1 4.7
CC(C)[C@H]1COc2c3ccccc3nn21	none (no result: DAX1 inh-1)
CN(CCO)c1cccc2c1S(=O)(=O)N(Cc1cn(Cc3ccccc3C(F)(F)F)nn1)Cc1ccccc1O2	none (no result: DAX1 inh-1)
O=C(Nc1ccc([N+](=O)[O-])cc1)N1CCCCCC1	DAX1 inh-2 4.1
COc1cc(C=NN2CCN(C(c3ccccc3)c3ccccc3)CC2)cc(OC)c1OC(C)=O	none (no result: DAX1 inh-1)
COc1ccc(C(O)c2nccn2C)cc1 (stereo not given)	none
O=c1c2ccccc2nc2ccc(NCc3ccco3)nn12	DAX1 inh-1 5.2
O=C1CC(Sc2ncccn2)C(=O)N1c1ccccc1C(F)(F)F (stereo not given)	none
C/C(=C\C(=O)c1ccccc1)Nc1ccc(O)cc1	ssDAF-12 act 1.1
O=C(CSc1ncnc2sc3c(c12)CCCC3)Nc1ccc(Oc2ccccc2)cc1	none (no result: DAX1 inh-1)
Oc1ccc(Cl)cc1-c1cc(-c2ccccc2Cl)[nH]n1	DAX1 inh-1 5.6, hcDAF-12 act 6.1
c1cncc(-c2csc(-c3cccnc3)n2)c1	DAX1 inh-1 4.7
COc1ccc([N+](=O)[O-])cc1NC(=S)NC(C)=O	DAX1 inh-1 8.8
O=C(CSc1nc2ccccc2c(=O)n1-c1ccc(Cl)cc1)NNC(=S)Nc1ccccc1	none (no result: DAX1 inh-1)
CCC(=O)Nc1ccc(-c2csc(NNC(C)=O)n2)cc1	ssDAF-12 act 0.9
COC(=O)c1cc(-c2cccc(OC(F)(F)F)c2)c(=O)n2c1CCC2	none (no result: DAX1 inh-1)
NC(=O)Nc1ccccc1C(=O)N1CCC(O)(c2ccc(Cl)cc2)CC1	DAX1 inh-1 5.4 (no result: hgDAF-12 ag, SMARCA2 act, hcDAF-12 act, DAX1 inh-2, ssDAF-12 act)
CCCOc1ccc(C2c3c(oc4cc(C)c(C)cc4c3=O)C(=O)N2CCCN(C)C)cc1 (stereo not given)	DAX1 inh-1 6.7
O=C(OCC(=O)N1CCC(Cc2ccccc2)CC1)c1cc(Cl)ccc1O	DAX1 inh-2 3.9
CC(C)[C@H](NC(=O)[C@@H](N)Cc1ccccc1)C(=O)N1CCC2CCN(Cc3ccccc3)CC21 (stereo not given in full)	none (no result: DAX1 inh-1)
O=C(Nc1ccc2c(c1)OCO2)O[C@@H]1CC[C@@]23CCCN2C(=O)CCC[C@H]3C1	none (no result: DAX1 inh-1, SMARCA2 act, DAX1 inh-2)
COc1ccc(Cc2c(C)nc(N)nc2Cl)cc1	ssDAF-12 act 1.7
COCCCN1C(=O)[C@H](CC(=O)N2CCN(C(=O)C3CC3)CC2)[C@]2(C(=O)OC)CCCCC=C12	none (no result: DAX1 inh-1)
O=Nc1ccccn1	none (no result: DAX1 inh-1)
C=CCNc1ccc2c(c1)OC[C@H](Cc1ccccc1)NS2(=O)=O	none (no result: DAX1 inh-1)
CCCCCc1nnc(NC(=O)C2COc3ccccc3O2)s1 (stereo not given)	hcDAF-12 act 5.6
CCn1cc(Br)c(C(=O)NC(C)c2ccccc2)n1 (stereo not given)	none
CCc1ccc(NC(=O)CCNC(=O)Cn2ccc3ccccc3c2=O)cc1	none
O=C(O)CCCCn1c(SCc2ccccc2Cl)nc2ccsc2c1=O	DAX1 inh-1 4.7
O=C1NC(=S)NC1=Cc1ccc(Cl)cc1Cl	none
Cc1cccc(NC(=S)N2CCN(c3ccccn3)CC2)c1	none
Cc1nc2sc(C(N)=O)c(N)c2c(C)c1CC(=O)c1ccccc1	hgDAF-12 ag 12
O=C(NC1=NCCS1)C1COc2ccccc2O1 (stereo not given)	none
COc1cc(-c2nc(-c3ccc(NC(=O)c4ccc5c(c4)OCO5)cc3)no2)cc(OC)c1OC	SMARCA2 act 8.0
CCN(CC)c1ccc(-c2nn3c(-c4ccc(C(C)(C)C)cc4)nnc3s2)cc1	none (no result: DAX1 inh-1)
COc1ccc2ccccc2c1-c1c(C(=O)c2ccc(Br)cc2)[nH]c(N)c1C(=O)NC1CCCCC1	none (no result: DAX1 inh-1, SMARCA2 act, DAX1 inh-2)
Cc1ccc(NCc2nnc(SCC(N)=O)n2CC2CCCO2)c(C)c1 (stereo not given)	DAX1 inh-1 5.5
